# Source: the supplement of paper PMC6607015
# Where a name gives a salt, the structure may show the parent alone.
# What was measured:
# Conditions in all cases: compound concentration in added solution (µM; 5 µl added to 20 µl cells): 10; 18 h
# A431 [1] = assay: LBPA endosome anti-LBPA integrated intensity (sum per cell), Z-score; higher = more LBPA staining
# Outline: (§1)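 Duplicate 384-well imaging plates were prepared with 5 µl of 10 µM compound solution per well, and 3,500 HeLa MZ or A431 cells in 20 µl were added on top. Following 18 h of incubation and fixation in 4% PFA, cells received 6C4 anti-LBPA antibody, filipin, propidium iodide and CellTracker green. Four images per well at 20× were segmented in MetaXpress to yield per-cell integrated LBPA or filipin intensity, whole-cell or within LBPA endosomes. These intensities are reported as Z-scores normalised in AcuityXpress.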
# HeLa MZ [2] = assay: as above
# Outline: as §1
# A431 [3] = assay: whole-cell filipin (free cholesterol) integrated intensity, Z-score; higher = more cholesterol staining
# Outline: as §1
# HeLa MZ [4] = assay: as above
# Outline: as §1
# A431 [5] = assay: filipin (cholesterol) integrated intensity within LBPA endosomes, Z-score; higher = more cholesterol in LBPA endosomes
# Outline: as §1
# HeLa MZ [6] = assay: as above
# Outline: as §1
SMILES,LBPA endosome anti-LBPA integrated intensity (z-score) (A431 [1]),LBPA endosome anti-LBPA integrated intensity (z-score) (HeLa MZ [2]),whole-cell filipin (z-score) (A431 [3]),whole-cell filipin (z-score) (HeLa MZ [4]),filipin (z-score) (A431 [5]),filipin (z-score) (HeLa MZ [6])
C=C1/C(=C\C=C2/CCC[C@]3(C)[C@@H]([C@H](C)CCCC(C)C)CC[C@@H]23)C[C@@H](O)C[C@@H]1O [Alfacalcidol],0.0439,-0.204,-0.362,-0.701,-0.145,-0.743
CN1CCc2cccc3c2[C@H]1Cc1ccc(O)c(O)c1-3 [R(-) Apomorphine hydrochloride hemihydrate],2.19,0.867,-0.55,-1.57,0.31,-0.107
C[C@@H]1C[C@H]2[C@@H]3C[C@H](F)C4=CC(=O)C=C[C@]4(C)[C@@]3(F)[C@@H](O)C[C@]2(C)[C@@]1(O)C(=O)CO [Flumethasone],-0.341,-0.862,-0.0225,0.117,-0.194,-0.317
CCN[C@H]1C[C@H](C)S(=O)(=O)c2sc(S(N)(=O)=O)cc21 [Dorzolamide hydrochloride],-0.573,-0.633,0.0896,0.22,-0.481,-0.217
O=C(O)CCC(=O)c1ccc(-c2ccccc2)cc1 [Fenbufen],-0.493,0.243,-0.496,-0.311,-0.512,-0.583
CN(C)[C@@H]1C(O)=C(C(N)=O)C(=O)[C@@]2(O)C(O)=C3C(=O)c4c(O)ccc(Cl)c4[C@@](C)(O)[C@H]3C[C@@H]12 [Chlortetracycline hydrochloride],-0.612,-0.752,-1.07,-1.11,-0.66,-0.819
CC(C)N1CCN(c2ccc(OCC3COC(Cn4cncn4)(c4ccc(Cl)cc4Cl)O3)cc2)CC1 (stereo not drawn) [Terconazole],3.33,2.49,1.58,1.5,3.31,4.7
CC(COc1ccccc1)N(CCCl)Cc1ccccc1 (stereo not drawn) [Phenoxybenzamine hydrochloride],-0.295,-0.519,-0.105,0.141,-0.396,-0.505
O=C(O)COC(=O)Cc1ccccc1Nc1c(Cl)cccc1Cl [Aceclofenac],-0.449,-0.174,-0.423,-0.27,-0.383,-0.402
C=C1c2cccc(O)c2C(=O)C2=C(O)[C@]3(O)C(=O)C(C(N)=O)=C(O)[C@@H](N(C)C)[C@@H]3[C@@H](O)[C@H]12 [Methacycline hydrochloride],-0.461,-0.934,0.119,-0.217,-0.402,-0.642
CC(C)NC[C@H](O)COc1cccc2ccccc12 [(S)-propranolol hydrochloride],-0.105,1.72,0.666,-0.426,-0.189,0.093
CC1CC(OC(=O)c2ccccc2O)CC(C)(C)C1 (stereo not drawn) [Homosalate],-0.265,-0.48,-0.0483,0.0325,-0.434,-0.566
CNCC(O)c1ccc(OC(=O)C(C)(C)C)c(OC(=O)C(C)(C)C)c1 (stereo not drawn) [Dipivefrin hydrochloride],0.303,-0.643,1.75,0.0389,0.224,0.0222
CC(C)(Oc1ccc(Cl)cc1)C(=O)O [Clofibric acid],-0.512,-0.676,-0.43,-0.52,-0.514,-0.568
CCN(CC)CCc1nc(-c2ccccc2)no1 [Oxalamine citrate salt],-0.387,0.162,-0.277,-0.546,-0.442,-0.374
CNC(=C[N+](=O)[O-])NCCSCc1ccc(CN(C)C)o1 [Ranitidine hydrochloride],-0.424,0.0515,-1.03,-1.05,-0.524,-0.559
NNC(=O)c1ccncc1 [Isoniazid],-0.56,-1.34,-0.938,-1.09,-0.477,-0.667
Cc1cc(=O)oc2cc(O)ccc12 [Hymecromone],-0.504,-0.0954,-0.674,-0.684,-0.459,-0.528
CCc1cccc2c3c([nH]c12)C(CC)(CC(=O)O)OCC3 (stereo not drawn) [Etodolac],-0.65,-1.97,-0.842,-0.545,-0.553,-0.628
CC(=O)OCC(=O)[C@@]12OC(C)(C)O[C@@H]1C[C@H]1[C@@H]3C[C@H](F)C4=CC(=O)C=C[C@]4(C)[C@@]3(F)[C@@H](O)C[C@@]12C [Fluocinonide],-0.115,-0.842,-0.144,-0.284,-0.311,-0.49
NC(=O)NC1NC(=O)NC1=O (stereo not drawn) [Allantoin],-0.71,-1.01,-1.02,-0.573,-0.456,-0.604
CO[C@H]1C[C@H](O[C@H]2[C@H](C)[C@@H](O[C@@H]3O[C@H](C)C[C@H](N(C)C)[C@H]3OC(C)=O)[C@@H](C)C[C@@]3(CO3)C(=O)[C@H](C)[C@@H](OC(C)=O)[C@@H](C)[C@@H](C)OC(=O)[C@@H]2C)O[C@@H](C)[C@@H]1OC(C)=O [Troleandomycin],-0.105,0.938,-0.701,-0.492,-0.249,-0.17
CC(CCc1ccc(O)cc1)NCCc1ccc(O)c(O)c1 (stereo not drawn) [Dobutamine hydrochloride],-0.212,0.142,-0.349,-0.893,-0.473,-0.28
